{"source": "the supplement of paper PMC8728848", "binders": {"B1": {"name": "Epa1-NP-mutant-Y228W (Candida glabrata), Q6VBJ0 (protein)", "chain": "MILNPALFLNKCVCIYTTLILLLLTNGGYATSSNDISLASKDPTTFPLGCSPDITTPKKGLSMELYSYDFRKKGSYPCWDAAYLDPNYPRTGYKSHRLLAKVDGVTGNINFYYHATKGCTPQLGHLPASYNYPKPLTMTNFTMLLYGYFRPKVTGFHTFTISADDLLFVNFGAGNAFDCCRRDSSADHFGNYQAYAIWGSKTAKDELTVHLDAGVYYPIRLFYNNREWDGALSFTFKTESNENTVSDFSEYFFSLDDTEEGCPGLISYDSSCASVKTSKIIGIDYHTETPNENLVPITKTIYHLGIPCTGTTTTPLCGSGFYDPLANKCVTINTSSTSSVTKTTSHTTSKEVSFHSSISSQKTLIPKSIPSPYGPIKSQSIPTEMETSSEISSSEYAFSDVISTPSHSPYTKKHSSLNSSSYTSTVIHSLTSYSISQGIFSTSLSEQNITSKSSTDKFSTATSMSNNITQSSIIISQFSTNNENYTTTSMHTSSDKISTETLNNSISTTTSILFSNSSTILKNNTTIISSDKDTHYHPVNPTIVCSTNKTEIICASITQPSISNSNNHWSSSVLKFNSTTVRSTLPSSAGSNETSINVPFSSSTESNTSTSSTSTSNSKMVRSTLPSSAGSNETSISVPFSSSTESNTSTSSTSTSNSKMVRSTLPSSAGSNETSINVPFSSSTESNTSTSSTSTSNSKTVRSTPFSSAGIIMTSLSQRNNKSASSYASSNSKCYNTADSCRKVHSTPSYLLTSSYTSEGVDYDCSLVSTKLKINDTNCVNNKHTTKSCLKTSVTTTIPTLEIKTARKSSSNTIGLHSYPTSSPNKSISSAPIIGYISSFKTIKTASPSYQTSDLTTITTITSLNNPGSTAVENTHESNDKSRKTSSNDISSKHSVIKETKDAVESSNKSHQTNTLKCSSIIIASSSHNSYESLGGTTLTLTLSKVYSPQNNDTLPFLEISEVNPSRTVLPESSKMMQYLTSTEERNKTARNTIATNIVSISTFHFEGEGNAIRMGYTQLLLMLIGIIVMNIGT"}}, "test_in_all_cases": "glycan array binding signal (z-score within array); higher = stronger binding", "conditions_in_all_cases": "glycan notation: IUPAC condensed, linker removed; mutation: Y228W", "key": {"[1]": {"molecular_target": "Gal(b1-4)GlcNAc(b1-3)Gal(b1-4)GlcNAc(b1-2)[Gal(b1-4)GlcNAc(b1-3)Gal(b1-4)GlcNAc(b1-6)]Man(a1-6)[Gal(b1-4)GlcNAc(b1-3)Gal(b1-4)GlcNAc(b1-2)Man(a1-3)]Man(b1-4)GlcNAc(b1-4)[Fuc(a1-6)]GlcNAc", "method_in_brief": "(§1)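 Columns mapping to the same glycan were averaged after glycan names were converted to IUPAC-condensed notation. The data come from 3228 arrays in the Consortium for Functional Glycomics database, limited to those with an available protein sequence. Binding is reported as a within-array Z-score averaged across arrays of one protein sequence and across linkers.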"}, "[2]": {"molecular_target": "Gal(b1-4)GlcNAc(b1-3)Gal(b1-4)GlcNAc(b1-3)Gal(b1-4)GlcNAc(b1-2)[Gal(b1-4)GlcNAc(b1-3)Gal(b1-4)GlcNAc(b1-3)Gal(b1-4)GlcNAc(b1-6)]Man(a1-6)[Gal(b1-4)GlcNAc(b1-3)Gal(b1-4)GlcNAc(b1-3)Gal(b1-4)GlcNAc(b1-2)Man(a1-3)]Man(b1-4)GlcNAc(b1-4)[Fuc(a1-6)]GlcNAc", "method_in_brief": "as §1"}, "[3]": {"molecular_target": "Gal(b1-4)GlcNAc(b1-3)Gal(b1-4)GlcNAc(b1-3)Gal(b1-4)GlcNAc(b1-3)Gal(b1-4)GlcNAc(b1-3)Gal(b1-4)GlcNAc(b1-2)Man(a1-3)[Gal(b1-4)GlcNAc(b1-3)Gal(b1-4)GlcNAc(b1-3)Gal(b1-4)GlcNAc(b1-3)Gal(b1-4)GlcNAc(b1-3)Gal(b1-4)GlcNAc(b1-2)Man(a1-6)]Man(b1-4)GlcNAc(b1-4)GlcNAc", "method_in_brief": "as §1"}, "[4]": {"molecular_target": "Gal(b1-4)GlcNAc(b1-6)[Gal(b1-3)]GalNAc", "method_in_brief": "as §1"}, "[5]": {"molecular_target": "Gal3S(b1-4)[Fuc(a1-3)]GlcNAc6S", "method_in_brief": "as §1"}, "Gal6S(b1-3)GlcNAc6S": {"molecular_target": "Gal6S(b1-3)GlcNAc6S", "method_in_brief": "as §1"}, "Gal6S(b1-4)GlcNAc6S": {"molecular_target": "Gal6S(b1-4)GlcNAc6S", "method_in_brief": "as §1"}, "[6]": {"molecular_target": "GalNAc(b1-4)GlcNAc(b1-3)GalNAc(b1-4)GlcNAc", "method_in_brief": "as §1"}, "Glc(a1-4)Glc": {"molecular_target": "Glc(a1-4)Glc", "method_in_brief": "as §1"}, "GlcA(b1-6)Gal": {"molecular_target": "GlcA(b1-6)Gal", "method_in_brief": "as §1"}, "[7]": {"molecular_target": "GlcNAc(a1-3)Gal(b1-4)GlcNAc", "method_in_brief": "as §1"}, "GlcNAc(b1-3)Gal": {"molecular_target": "GlcNAc(b1-3)Gal", "method_in_brief": "as §1"}, "[8]": {"molecular_target": "GlcNAc(b1-4)Gal(b1-4)GlcNAc", "method_in_brief": "as §1"}, "Man(a1-3)[Man(a1-6)]Man": {"molecular_target": "Man(a1-3)[Man(a1-6)]Man", "method_in_brief": "as §1"}, "[9]": {"molecular_target": "Man(a1-3)[Man(a1-6)]Man(a1-6)[Man(a1-3)]Man", "method_in_brief": "as §1"}, "[10]": {"molecular_target": "Neu5Ac(a2-3)Gal(b1-3)GalNAc6S", "method_in_brief": "as §1"}, "[11]": {"molecular_target": "Neu5Ac(a2-3)Gal(b1-3)GlcNAc(b1-2)Man(a1-3)[Neu5Ac(a2-3)Gal(b1-3)GlcNAc(b1-2)Man(a1-6)]Man(b1-4)GlcNAc(b1-4)GlcNAc", "method_in_brief": "as §1"}, "[12]": {"molecular_target": "Neu5Ac(a2-3)Gal(b1-3)[Fuc(a1-4)]GlcNAc(b1-3)Gal(b1-4)[Fuc(a1-3)]GlcNAc", "method_in_brief": "as §1"}, "[13]": {"molecular_target": "Neu5Ac(a2-3)Gal(b1-4)GlcNAc(b1-3)Gal(b1-4)[Fuc(a1-3)]GlcNAc", "method_in_brief": "as §1"}, "[14]": {"molecular_target": "Neu5Ac(a2-3)Gal(b1-4)[Fuc(a1-3)]GlcNAc(b1-3)Gal", "method_in_brief": "as §1"}, "[15]": {"molecular_target": "Neu5Ac(a2-3)[GalNAc(b1-4)]Gal(b1-4)GlcNAc", "method_in_brief": "as §1"}, "[16]": {"molecular_target": "Neu5Ac(a2-6)Gal(b1-4)GlcNAc(b1-2)Man(a1-3)[Gal(b1-4)GlcNAc(b1-2)Man(a1-6)]Man(b1-4)GlcNAc(b1-4)GlcNAc", "method_in_brief": "as §1"}, "[17]": {"molecular_target": "Neu5Ac(a2-6)Gal(b1-4)GlcNAc(b1-2)Man(a1-3)[Man(a1-6)]Man(b1-4)GlcNAc(b1-4)GlcNAc", "method_in_brief": "as §1"}, "[18]": {"molecular_target": "Neu5Ac(a2-6)Gal(b1-4)GlcNAc(b1-2)Man(a1-3)[Neu5Ac(a2-6)Gal(b1-4)GlcNAc(b1-2)Man(a1-6)]Man(b1-4)GlcNAc(b1-4)[Fuc(a1-6)]GlcNAc", "method_in_brief": "as §1"}, "[19]": {"molecular_target": "Neu5Ac(a2-6)Gal(b1-4)GlcNAc(b1-2)Man(a1-6)[Gal(b1-4)GlcNAc(b1-2)Man(a1-3)]Man(b1-4)GlcNAc(b1-4)GlcNAc", "method_in_brief": "as §1"}, "[20]": {"molecular_target": "Neu5Ac(a2-6)GalNAc(b1-4)GlcNAc6S", "method_in_brief": "as §1"}, "Neu5Ac(a2-8)Neu5Ac": {"molecular_target": "Neu5Ac(a2-8)Neu5Ac", "method_in_brief": "as §1"}, "[21]": {"molecular_target": "Neu5Gc(a2-3)Gal(b1-4)GlcNAc", "method_in_brief": "as §1"}, "[22]": {"molecular_target": "Neu5Gc(a2-8)Neu5Gc(a2-3)Gal(b1-4)GlcNAc(b1-3)Gal(b1-4)GlcNAc", "method_in_brief": "as §1"}}, "note": "Shown is part of a subset that was picked to be rich in the strongest signals.", "data": [{"binder": "B1", "values": [{"measurement": "glycan array binding signal (z-score)", "setting": "[1]", "value": 2.98}, {"measurement": "glycan array binding signal (z-score)", "setting": "[2]", "value": 3.05}, {"measurement": "glycan array binding signal (z-score)", "setting": "[3]", "value": 1.78}, {"measurement": "glycan array binding signal (z-score)", "setting": "[4]", "value": 2.77}, {"measurement": "glycan array binding signal (z-score)", "setting": "[5]", "value": -0.015}, {"measurement": "glycan array binding signal (z-score)", "setting": "Gal6S(b1-3)GlcNAc6S", "value": 0.205}, {"measurement": "glycan array binding signal (z-score)", "setting": "Gal6S(b1-4)GlcNAc6S", "value": 3.63}, {"measurement": "glycan array binding signal (z-score)", "setting": "[6]", "value": -0.329}, {"measurement": "glycan array binding signal (z-score)", "setting": "Glc(a1-4)Glc", "value": -0.29}, {"measurement": "glycan array binding signal (z-score)", "setting": "GlcA(b1-6)Gal", "value": 0.341}, {"measurement": "glycan array binding signal (z-score)", "setting": "[7]", "value": -0.131}, {"measurement": "glycan array binding signal (z-score)", "setting": "GlcNAc(b1-3)Gal", "value": -0.421}, {"measurement": "glycan array binding signal (z-score)", "setting": "[8]", "value": -0.126}, {"measurement": "glycan array binding signal (z-score)", "setting": "Man(a1-3)[Man(a1-6)]Man", "value": -0.183}, {"measurement": "glycan array binding signal (z-score)", "setting": "[9]", "value": -0.095}, {"measurement": "glycan array binding signal (z-score)", "setting": "[10]", "value": -0.312}, {"measurement": "glycan array binding signal (z-score)", "setting": "[11]", "value": -0.117}, {"measurement": "glycan array binding signal (z-score)", "setting": "[12]", "value": 0.021}, {"measurement": "glycan array binding signal (z-score)", "setting": "[13]", "value": -0.295}, {"measurement": "glycan array binding signal (z-score)", "setting": "[14]", "value": -0.343}, {"measurement": "glycan array binding signal (z-score)", "setting": "[15]", "value": -0.228}, {"measurement": "glycan array binding signal (z-score)", "setting": "[16]", "value": -0.285}, {"measurement": "glycan array binding signal (z-score)", "setting": "[17]", "value": 0.235}, {"measurement": "glycan array binding signal (z-score)", "setting": "[18]", "value": -0.238}, {"measurement": "glycan array binding signal (z-score)", "setting": "[19]", "value": -0.14}, {"measurement": "glycan array binding signal (z-score)", "setting": "[20]", "value": -0.172}, {"measurement": "glycan array binding signal (z-score)", "setting": "Neu5Ac(a2-8)Neu5Ac", "value": -0.272}, {"measurement": "glycan array binding signal (z-score)", "setting": "[21]", "value": -0.19}, {"measurement": "glycan array binding signal (z-score)", "setting": "[22]", "value": -0.388}]}]}
